# Experimental data published in PubChem BioAssay AID463115 (University of Pittsburgh Molecular Library Screening Center, 2010).
# Screen size: about 220,000 compounds; about 130 (0.059%) were called active. Only a selection was taken, and actives are over-represented in it overall. A number with no mark means an inactive call. Rule as the data show it: active = inhibition above about 25%; inactive = the rest.
# Target: Furin (Homo sapiens) (UniProt P09958)
# Assay: human furin inhibitors, primary screen, biochemical, fluorescence intensity (AID 463115)
# Conditions: purified furin, fluorogenic substrate cleavage, stronger effect = higher value; at 30 µM unless noted
# Chain of Furin (Homo sapiens) (P09958 108-714 limits assumed): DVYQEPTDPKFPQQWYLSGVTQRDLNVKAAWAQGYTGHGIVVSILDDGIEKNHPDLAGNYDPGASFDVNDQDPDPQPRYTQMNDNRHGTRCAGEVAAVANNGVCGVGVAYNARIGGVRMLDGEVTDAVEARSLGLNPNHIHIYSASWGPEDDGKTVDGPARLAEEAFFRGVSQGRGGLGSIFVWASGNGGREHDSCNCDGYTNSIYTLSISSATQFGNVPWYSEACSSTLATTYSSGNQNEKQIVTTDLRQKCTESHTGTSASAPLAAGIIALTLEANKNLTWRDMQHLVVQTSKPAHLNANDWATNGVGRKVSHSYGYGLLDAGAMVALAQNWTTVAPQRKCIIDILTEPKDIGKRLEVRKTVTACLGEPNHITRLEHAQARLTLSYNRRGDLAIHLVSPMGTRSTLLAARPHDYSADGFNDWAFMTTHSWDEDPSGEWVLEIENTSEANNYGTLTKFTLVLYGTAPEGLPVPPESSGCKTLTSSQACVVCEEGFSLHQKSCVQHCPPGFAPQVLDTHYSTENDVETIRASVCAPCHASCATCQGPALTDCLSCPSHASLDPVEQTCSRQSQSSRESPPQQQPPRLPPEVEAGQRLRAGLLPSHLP
row,Compound,inhibition
1,CC(C)(C)NC(=O)NC(=O)COC(=O)Cc1ccc(Cl)cc1Cl,-11.5%
2,CCOc1ncccc1C(=O)OCC(=O)NC1CC1,-17.7%
3,CCOc1ccc(NC(=S)NC(=O)/C=C/c2ccc(OC)cc2)c([N+](=O)[O-])c1,-14.6%
4,CC(C)(C)NC(=O)/C(=C/c1cccnc1)NC(=O)c1ccco1,-17%
5,NC(N)=Nc1nc2ccc(Br)cc2c(=O)[nH]1,-13.8%
6,Cc1ccc(N(Cc2cc3ccccc3[nH]c2=O)C(=O)c2cccs2)cc1,-16%
7,Cc1nc2sc(C(c3ccco3)N3CCC4(CC3)OCCO4)c(O)n2n1 (stereo not given),-16.3% [at 20 µM]
8,CC1=C(C)C(=O)OC(C(C)C2CCC3C4CC=C5CC(OC6OC(COC7OC(CO)C(O)C(O)C7O)C(O)C(O)C6O)CC(O)C5(C)C4CCC23C)C1 (stereo not given),-28.1%
9,Cc1cc(OC(=O)c2ccccc2Cl)ccc1N1C(=O)CCC1=O,-16%
10,C=C(C)C1CC=C(C)/C(=N/NC(=O)CCCNc2cccc(C)c2)C1 (stereo not given),-8.06%
11,CC(=O)C1=C(C)NC(=O)NC1c1cc(Br)ccc1OCC#N (stereo not given),-17.2% [at 20 µM]
12,COC(=O)c1sc(NC(=S)NC(=O)c2ccc(C)cc2)nc1C,-11.8%
13,Cc1ccc(C(=O)NC(=S)Nc2ccc3[nH]c(=O)[nH]c3c2)cc1C,-13.7%
14,COc1ccc(CCNC(=O)C(=O)NCc2ccccc2C)cc1OC,-21%
15,CC1=CC=CN2C1=NC(=O)CC2(C)C(=O)N(CC(=O)NC1CCCC1)c1ccccc1C (stereo not given),-22.6%
16,Cc1ccc(-c2cc(C(F)(F)F)n3ncc(C(=O)N4CCCCC4c4cccnc4)c3n2)cc1 (stereo not given),-31.6%
17,CC1(C)CC(=O)C(N=Nc2ccc(S(=O)(=O)N3CCCCCC3)cc2)=C(O)C1,-26.5%
18,COC(=O)c1ccc(C(=O)OC)c(NC(=S)N2CCN(c3ccc(F)cc3)CC2)c1,-22.8%
19,CC(C)C(O)C1CCN(Cc2nc(Cc3ccccc3Cl)no2)CC1 (stereo not given),-21.2%
20,CCCN(CCC)CC(O)COc1ccccc1C(=O)Nc1ccccc1 (stereo not given),-22.6%
21,COc1ccc(NC(=O)C(NC(C)=O)C(=O)NCc2ccccc2Cl)cc1 (stereo not given),-24.7% [at 20 µM]
22,COCCNc1nc2nonc2nc1N1CCCC1c1nccs1 (stereo not given),-8.2%
23,COCCN1C(=O)N[C@@H](CCc2ccccc2)[C@H](C(C)=O)[C@H]1C,-15.4%

row,Compound,inhibition
1,COc1ccc(/C=C/C(=O)c2ccc(NS(=O)(=O)c3ccc(C)cc3)cc2)cc1O,-7.18%
2,Cc1ccc(-n2nc3cc(Cl)c(NC(=O)c4ccco4)cc3n2)cc1,-6.45% [at 20 µM]
3,Cc1ccc(NC(=O)C(=O)NCc2ccco2)c(C)c1,-25.7%
4,O=C(NN1C(=O)C2C(C1=O)C1C=CC2C12CC2)c1ccccc1Cl (stereo not given),-7.61%
5,O=C(NCCc1ccccn1)c1cc(-c2ccc(Cl)cc2)nc2ccccc12,-20.1%
6,O=C(Nc1cccc(Cl)c1)c1cc([N+](=O)[O-])ccc1N1CCN(CCO)CC1,-21.2%
7,C=C(C)Cn1c(C)cc(C)c(S(=O)(=O)c2ccccc2C)c1=O,5.86% [at 20 µM]
8,COc1ccc(OC)c(S(=O)(=O)NCCC(C)C)c1,-25.7%
9,C/C(=N\Nc1nc2ccccc2[nH]1)c1cccs1,-12.4%
10,CCCC(=O)NC(C)C(c1cccs1)N1CCN(c2ccccc2)CC1 (stereo not given),25.4% [at 20 µM] (active)
11,Cc1nnc(SCC(=O)NC2CCCC2)s1,-7.06% [at 20 µM]
12,O=S(=O)(c1ccc(F)cc1)N1CCN(Cc2ccccc2C(F)(F)F)CC1,-12.9%
13,COc1ccc(C2=NOC3(CC(=O)N(c4ccc(Cl)cc4)C3=O)C2)c(OC)c1 (stereo not given),-21.1% [at 20 µM]
14,CC(C)C1Nc2c(C(=O)O)cccc2C(Nc2ccccc2C(=O)O)C1(C)C (stereo not given),-28%
15,CCn1c(-c2cccnc2Cl)nc2cc(C)c(C)cc21,-16.4%
16,O=C(Nc1ccccc1-c1nnn(CC(=O)N2CCCc3ccccc32)n1)c1cccc(Cl)c1,-12.2% [at 20 µM]
17,COc1cc(/C=N\NC(=O)c2nonc2N)c(OC)cc1Br,-19.8%
18,Cc1cc(C)n(-c2nnc(C)n2NC(=O)c2cccc(Cl)c2)n1,-15.9% [at 20 µM]
19,C=CC(COCc1ccccc1)N(Cc1ccccc1)S(=O)(=O)c1ccccc1Br (stereo not given),-14.6%
20,O=C(Nc1cnn(Cc2ccc(Cl)cc2)c1)C1CCCC1,-14.4% [at 20 µM]
21,O=C(CNC(=O)COc1ccccc1)NCCc1ccccn1,-14%
22,O=C1CC(Cc2ccc(Cl)cc2)C(=O)N1c1cc(Cl)ccn1 (stereo not given),7.89%
